These sequences were tested against CD40 (assay: pooled miR-30 sensor sort-seq; sequence = guide strand). Settings: shRNA.

| Sequence | sensor-assay potency score (higher = more potent) |
| --- | --- |
| TGGTTCTGGATGGACAGCGGTC | -1.56 |
| TTCTTCACAGGTGCAGATGGTG | -0.762 |
| TATTAGGTACTGTTTTTCTCTG | -0.885 |
| TCTCCTGCACTGGAGCAGCAGT | -1.54 |
| ATTAGGTACTGTTTTTCTCTGC | -0.104 |
| TGTAGCAATCTGCTTGACCCCA | -0.6 |
| TCCGTTTCAGTGAACTCTGTGC | -0.4 |
| AAGAACAGCACTGACTGTTTAT | -1.08 |
| TTTGATAAAGACCAGCACCAAG | -1.36 |
| TTTTCTCTGCATGCAGTGGGTG | -0.932 |
| TACAGTGCCAGCCTTCTTCACA | -1.17 |
| AACCCCTGTAGCAATCTGCTTG | -0.675 |
| TTGGTCTCACAGCTTGTCCAAG | -1.27 |
| TTCCGTTTCAGTGAACTCTGTG | 0.749 |
| TGACTGTTTATTAGGTACTGTT | -0.925 |
| TTCTGAGGTGCCCTTCTGCTGG | -1.42 |
| TTTTTCTCTGCATGCAGTGGGT | -0.914 |
| ACAAAGAACAGCACTGACTGTT | 0.0373 |
| TCACTCACCAGTTTCTGTCCTG | 0.175 |
| TTTCAGTGAACTCTGTGCAGTC | 0.172 |
| TAGCAATCTGCTTGACCCCAAA | -1.28 |
| TATTGGTTGGCTTCTTGGCCAC | -0.723 |
| TTGGCATCCATGTAAAGTCTCC | -0.501 |

Each sequence was assayed against CD48 in the same assay as above. Settings: shRNA.

| Sequence | sensor-assay potency score (higher = more potent) |
| --- | --- |
| TATACAGTCTCTGTCCTGGTGA | -0.4 |
| TACTAGAAAACAACAAAGGGAT | -0.0806 |
| TTCTATCTTCTCAATTTTGATG | -0.753 |
| TTAGATTTTCTGGAATCCCATT | -1.01 |
| TCAATTTTGATGACAGGCTTGG | 0.186 |
| TTCAGAGTCACGTTGCTGCCGG | -0.426 |
| TTGGCAAGTATAACACCTGGAG | -0.157 |
| TTCAAGCACACTGTTCTGGAGC | -0.656 |
| TGATCTTCCATTCTTGCTCATT | -1.23 |
| TACAGGGTCAAGCACTTGCAGC | -1.55 |
| ATGTGTATCTCTATATCTCTGT | -0.19 |
| TATCACACATGACAGTTTCAAA | -1.19 |
| TTGGATTCAAAGTACTTAGATT | -1.05 |
| TGTAGTTTACAGACTCGCCAGG | -0.895 |
| TTCTACAATCTTCTGGTCGAAA | -0.694 |

Reference: the OligoGym collection
